The inhibition is the relative decrease from the control value, in per cent.

A short description of test [1]: antimalarial activity against Dd2 strain (AID 2302;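 active = growth inhibition above 50% at the single 2 µM test dose, taken to imply half-maximal potency below 2 µM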;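 also: 0% = DMSO untreated growth and 100% = chloroquine plus artemisinin killed control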). To be noted: P. falciparum Dd2 in RBCs, LDH growth readout, 72 h; at 2 µM; stronger effect = higher value.
Test [2] is described as follows: human hepatoma cell viability loss – ATP luminescence, cytotoxicity control for P. falciparum antimalarial project, primary screen (AID 2303;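 active = inhibition above 50%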;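 also: 0% = DMSO wells and 100% = digitonin-killed cells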). To be noted: HepG2 viability, 24-48 h, at 10 µM, stronger effect = higher value.
In test [3] the target is L-lactate dehydrogenase (Plasmodium falciparum (isolate CDC / Honduras)) (UniProt Q27743). Description: PfLDH activity inhibition – cell lysate, 3D7 strain, counter-screen for P. falciparum growth inhibition project (AID 2304).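 Also: 0% = vehicle and 100% = reference inhibitor.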 To be noted: P. falciparum 3D7 crude extract, LDH APAD/NBT absorbance; at 2 µM; stronger effect = higher value. (The purpose of a counterscreen is to sort out artefacts and off-target activity.)
L-lactate dehydrogenase (Plasmodium falciparum (isolate CDC / Honduras)), sequence (Q27743 whole entry, looked up): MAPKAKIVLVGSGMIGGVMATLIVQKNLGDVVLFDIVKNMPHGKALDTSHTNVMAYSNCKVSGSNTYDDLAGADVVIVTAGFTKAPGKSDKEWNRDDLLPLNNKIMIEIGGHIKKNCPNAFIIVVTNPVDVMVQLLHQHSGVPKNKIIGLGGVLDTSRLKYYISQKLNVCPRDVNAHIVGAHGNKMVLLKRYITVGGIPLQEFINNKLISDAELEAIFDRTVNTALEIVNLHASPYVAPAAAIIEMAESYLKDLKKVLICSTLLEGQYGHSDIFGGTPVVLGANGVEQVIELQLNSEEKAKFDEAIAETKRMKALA

The nature of test [4]: inhibition of 3D7 malaria parasite growth – strain 3D7 (AID 2306).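 Also: 0% = DMSO wells and 100% = chloroquine plus artemisinin control wells.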 To be noted: P. falciparum 3D7 erythrocytic growth, LDH absorbance, 72 h; at 2 µM; stronger effect = higher value.
Test [5] has as its target Calcium-dependent protein kinase 1 (Plasmodium falciparum (isolate 3D7)) (UniProt P62344). Put plainly: PfCDPK1 kinase inhibitors, biochemical, TCAMS library (AID 1159585; cut-off not given, nearly all actives have IC50 up to about 0.98 µM;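 also: inhibitors leave more ATP so luminescence rises with inhibition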). To be noted: recombinant PfCDPK1, Kinase-Glo ATP depletion luminescence.
Test [6] has as its target Plasmodium falciparum protein kinase 6 (PK6, PF3D7_1337100) (UniProt Q8IDW1). Description: PfPK6 kinase inhibitors, biochemical, TCAMS library (AID 1159586). To be noted: recombinant PfPK6, Kinase-Glo ATP depletion luminescence.
In test [7] the target is Protein kinase 7 (PK7), Plasmodium falciparum 3D7 (PF3D7_0213400) (UniProt Q7YTF7). Put plainly: inhibition of Plasmodium PK7 catalytic activity – biochemical, TCAMS antimalarial set, Kinase-Glo luminescence (AID 1159587). The settings on record: recombinant PfPK7, Kinase-Glo ATP depletion luminescence. (In general: Kinase-Glo reads ATP consumption through a luciferase reaction.)
Protein kinase 7 (PK7), Plasmodium falciparum 3D7 (PF3D7_0213400), sequence (Q7YTF7 1-343): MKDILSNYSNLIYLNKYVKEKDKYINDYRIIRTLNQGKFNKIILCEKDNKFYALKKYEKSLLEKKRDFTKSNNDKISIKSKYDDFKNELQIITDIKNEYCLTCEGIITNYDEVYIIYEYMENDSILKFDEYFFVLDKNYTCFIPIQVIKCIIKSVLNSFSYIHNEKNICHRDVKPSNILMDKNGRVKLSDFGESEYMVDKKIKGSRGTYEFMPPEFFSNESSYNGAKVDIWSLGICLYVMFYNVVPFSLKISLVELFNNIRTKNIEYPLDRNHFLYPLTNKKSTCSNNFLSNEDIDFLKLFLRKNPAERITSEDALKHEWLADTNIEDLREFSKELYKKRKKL

For test [8], the target named is Calcium-dependent protein kinase 4 (Plasmodium falciparum (isolate 3D7)) (UniProt Q8IBS5). Put plainly: PfCDPK4 kinase inhibitors, biochemical, TCAMS library (AID 1159588; cut-off not given, nearly all actives have IC50 up to about 0.91 µM). The settings on record: recombinant PfCDPK4, Kinase-Glo ATP depletion luminescence.
Calcium-dependent protein kinase 4 (Plasmodium falciparum (isolate 3D7)), sequence (Q8IBS5 whole entry, looked up): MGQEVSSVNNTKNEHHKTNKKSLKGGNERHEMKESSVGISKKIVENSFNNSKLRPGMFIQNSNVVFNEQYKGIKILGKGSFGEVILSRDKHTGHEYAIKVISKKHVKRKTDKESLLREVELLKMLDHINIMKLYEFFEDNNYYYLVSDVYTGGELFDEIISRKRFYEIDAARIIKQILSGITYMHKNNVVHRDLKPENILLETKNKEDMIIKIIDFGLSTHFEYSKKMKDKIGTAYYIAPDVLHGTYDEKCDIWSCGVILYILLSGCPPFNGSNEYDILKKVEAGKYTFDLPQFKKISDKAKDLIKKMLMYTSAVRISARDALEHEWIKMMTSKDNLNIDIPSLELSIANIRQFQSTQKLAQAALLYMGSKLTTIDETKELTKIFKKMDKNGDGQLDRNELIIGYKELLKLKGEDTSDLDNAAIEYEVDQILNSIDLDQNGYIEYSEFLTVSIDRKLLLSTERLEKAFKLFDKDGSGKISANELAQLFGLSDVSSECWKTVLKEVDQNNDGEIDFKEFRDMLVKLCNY

Values without a mark were called inactive. For some of these results: Potency and affinity values are given separately. Calls of active or inactive are those of the source. Unless noted, no rule for the calls is given here.

Calcium-dependent protein kinase 1 (Plasmodium falciparum (isolate 3D7)), sequence (P62344 whole entry, looked up): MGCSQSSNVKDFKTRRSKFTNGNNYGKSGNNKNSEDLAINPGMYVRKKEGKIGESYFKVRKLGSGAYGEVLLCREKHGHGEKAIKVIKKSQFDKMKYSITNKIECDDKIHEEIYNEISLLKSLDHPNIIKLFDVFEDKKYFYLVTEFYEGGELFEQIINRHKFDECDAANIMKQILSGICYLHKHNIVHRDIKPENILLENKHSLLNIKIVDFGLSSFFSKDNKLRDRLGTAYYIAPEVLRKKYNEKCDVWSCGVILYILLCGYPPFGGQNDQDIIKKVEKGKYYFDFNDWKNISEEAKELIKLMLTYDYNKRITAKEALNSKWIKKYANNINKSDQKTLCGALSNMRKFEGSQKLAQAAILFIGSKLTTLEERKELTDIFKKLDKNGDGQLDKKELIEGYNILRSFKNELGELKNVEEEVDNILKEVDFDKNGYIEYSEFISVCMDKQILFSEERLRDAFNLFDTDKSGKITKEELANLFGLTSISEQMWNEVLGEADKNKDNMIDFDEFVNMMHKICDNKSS
Plasmodium falciparum protein kinase 6 (PK6, PF3D7_1337100), sequence (Q8IDW1 1-305): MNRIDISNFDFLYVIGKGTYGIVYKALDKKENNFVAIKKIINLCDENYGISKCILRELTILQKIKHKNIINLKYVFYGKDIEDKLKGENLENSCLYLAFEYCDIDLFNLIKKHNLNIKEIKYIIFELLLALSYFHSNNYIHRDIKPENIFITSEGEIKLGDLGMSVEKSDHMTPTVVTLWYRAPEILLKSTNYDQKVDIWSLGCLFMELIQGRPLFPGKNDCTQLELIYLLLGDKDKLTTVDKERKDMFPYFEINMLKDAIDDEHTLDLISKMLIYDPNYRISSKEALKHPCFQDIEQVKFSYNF

In the case of `COc1cc(C=CC(=O)N2CCC3(CC2)CC(=O)c2ccccc2O3)cc(OC)c1OC`, the figures for the growth inhibition in test [1] and in test [4] were 66% (active) and 88% (active), respectively. Also, the results for the inhibition in test [2] and in test [3] were 7% and -1%, respectively. In addition, the outcome in test [5], in test [6], in test [7] and in test [8] was inactive.
`O=C(Cc1cnc[nH]1)Nc1cccc(-c2ccc(-c3nc4ccc(C(F)(F)F)cc4[nH]3)cc2)c1`: the growth inhibition was 99% (active) in test [1] and 102% (active) in test [4]. Moreover, the inhibition in test [2] was 10%; in test [3] it was -1%. In addition, the result in test [5], in test [6], in test [7] and in test [8] was inactive.
`FC(F)(F)c1cc(C(F)(F)F)c2cc(CNCCCNc3nc4ccccc4[nH]3)[nH]c2c1`: the growth inhibition is 99% (active) in test [1] and 100% (active) in test [4]. Moreover, the inhibition in test [2] was 99% (active); in test [3] it was 0%. Also, the outcome in test [5], in test [6], in test [7] and in test [8] was inactive.
With `CCc1ccc(NC(=O)c2cccc(CN3CCCN(Cc4cccc(O)c4)CC3)c2)cc1`, the growth inhibition in test [1] is 50% (active); in test [4], 99% (active). The inhibition is 53% (active) in test [2] and 3% in test [3]. Further, the outcome in test [5], in test [6], in test [7] and in test [8] was inactive.
Take `Cc1noc(-c2cccs2)c1C(=O)NC(C)c1cccc2ccccc12` (stereo not given): the growth inhibition in test [1] was 95% (active); in test [4], 97% (active). For the same molecule, the inhibition was -2% in test [2] and -4% in test [3]. Besides, the result in test [5], in test [6], in test [7] and in test [8] was inactive.
For the molecule `O=C(NC1CCCCC1)N(Cc1cccc(-c2cccc(CNC3CCCC3)c2)c1)C1CCN(Cc2ccccc2)CC1`, the growth inhibition in test [1] is 90% (active); in test [4], 96% (active). The inhibition in test [2] is 64% (active); in test [3], -7%. Also, the result in test [5], in test [6], in test [7] and in test [8] was inactive.
As to `CCOc1c(CCNCCCCNCCc2ccc3ccccc3c2OCC)ccc2ccccc12`, the growth inhibition in test [1] was 87% (active); in test [4] it was 94% (active). Moreover, the results for the inhibition in test [2] and in test [3] were 100% (active) and -3%, respectively. The result in test [5], in test [6], in test [7] and in test [8] was inactive.
With `CCOc1cc(C(=O)NCc2ccc(Cl)c(Cl)c2)ccc1-c1nc2ccc(Cl)cc2[nH]1`, the growth inhibition in test [1] is 4%; in test [4], 97% (active). Moreover, the values for the inhibition in test [2] and in test [3] were 10% and -2%, respectively. Besides, the outcome in test [5], in test [6], in test [7] and in test [8] was inactive.
As to `CNCCNC(=O)C1Cc2c([nH]c3c(C)cccc23)C(c2ccc(Cl)c(Cl)c2)N1` (stereo not given), the growth inhibition in test [1] was 60% (active); in test [4], 102% (active). Moreover, the results for the inhibition in test [2] and in test [3] were 13% and -5%, respectively. Also, the outcome in test [5], in test [6], in test [7] and in test [8] was inactive.
Take `O=C1CCCN1CCCNCc1cccc(-c2ccc(-c3nc4ccc(C(F)(F)F)cc4[nH]3)s2)c1`: the growth inhibition in test [1] is 99% (active); in test [4], 100% (active). In addition, the inhibition was 19% in test [2] and -4% in test [3]. The result in test [5], in test [6], in test [7] and in test [8] was inactive.
For the molecule `COc1ccc2c(NN=Cc3cccc(C)n3)ccnc2c1`, the growth inhibition in test [1] is 51% (active); in test [4], 96% (active). For the same molecule, the figures for the inhibition in test [2] and in test [3] were -12% and 3%, respectively. Also, the outcome in test [5], in test [6], in test [7] and in test [8] was inactive.
With `COc1ccccc1-c1cccc(Nc2c(Nc3ccc(Cl)cc3)c(=O)c2=O)c1`, the growth inhibition in test [1] was 47%; in test [4] it was 81% (active). The inhibition in test [2] was 20%; in test [3], 0%. Besides, the result in test [5], in test [6], in test [7] and in test [8] was inactive.
As to `O=C(Nc1ccc(SC(F)(F)F)cc1)Nc1ccc(Cl)c(Cl)c1`, the figures for the growth inhibition in test [1] and in test [4] were 99% (active) and 98% (active), respectively. In addition, the inhibition is 15% in test [2] and 4% in test [3]. Further, the result in test [5], in test [6], in test [7] and in test [8] was inactive.
Consider `Cc1cc(NCCc2ccccc2)nc(/N=C(\N)Nc2ccc(Cl)cc2)n1`, for which the growth inhibition in test [1] was 100% (active); in test [4], 102% (active). In addition, the inhibition in test [2] is 7%; in test [3], 4%. The outcome in test [5], in test [6], in test [7] and in test [8] was inactive.
With `O=C(N[C@@H](Cc1ccccc1)C(=O)NCCN1CCCCC1)c1ccc(O)c(-c2cccc(C(F)(F)F)c2)c1`, the growth inhibition in test [1] was 3%; in test [4], 92% (active). Moreover, the figures for the inhibition in test [2] and in test [3] were 0% and 7%, respectively. Further, the result in test [5], in test [6], in test [7] and in test [8] was inactive.
`CN(Cc1cc(C(F)(F)F)cc(C(F)(F)F)c1)C(=O)C(Cc1ccc(F)cc1)C1CCCNC1` (stereo not given): the growth inhibition in test [1] was 89% (active); in test [4], 96% (active). Also, the values for the inhibition in test [2] and in test [3] were 10% and 4%, respectively. Further, the result in test [5], in test [6], in test [7] and in test [8] was inactive.
Turning to `Cc1cnccc1/C=C/c1cccc(OCCCN2CCc3ccc(S(C)(=O)=O)cc3CC2)c1`, the values for the growth inhibition in test [1] and in test [4] were 72% (active) and 92% (active), respectively. The inhibition in test [2] and in test [3] was 1% throughout. Also, the outcome in test [5], in test [6], in test [7] and in test [8] was inactive.
Turning to `CCN1CCN(c2cc(C)c3cc(NC(=O)c4ccc(Br)o4)ccc3n2)CC1`, the values for the growth inhibition in test [1] and in test [4] were 13% and 98% (active), respectively. For the same molecule, the inhibition in test [2] was -8%; in test [3] it was -7%. Besides, the result in test [5], in test [6], in test [7] and in test [8] was inactive.
With `CCc1c(CCNCCCCCCNCCc2ccc(Br)cc2)ccc(O)c1O`, the values for the growth inhibition in test [1] and in test [4] were 1% and 95% (active), respectively. The inhibition was 11% in test [2] and -1% in test [3]. For the same molecule, the result in test [5], in test [6], in test [7] and in test [8] was inactive.
As for `O=C(NC1CCCCN(Cc2ccccc2O)C1)c1cccc(Cl)c1` (stereo not given), the figures for the growth inhibition in test [1] and in test [4] were 30% and 86% (active), respectively. For the same molecule, the inhibition in test [2] is 15%; in test [3], -4%. In addition, the result in test [5], in test [6], in test [7] and in test [8] was inactive.

The record behind these values is PubChem BioAssay.
